Only some compounds are listed: those with a hit (about 3% of all), similar ones and a draw of the others.
BioA inh: inhibitors of Mycobacterium tuberculosis BioA enzyme; purified M. tuberculosis BioA enzyme, plate reader; inhibition, % at 9.99 µM; 360,000 tested, 0.096% active; in the data active means inhibition above about 40%
GDH-TPI inh: GDH-TPI coupled enzyme inhibition counter-screen | GDH-TPI coupled enzyme counterscreen, NADH absorbance | inhibition, % at 4.8 µM | 360,000 tested, 1.2% active | AID 588335; in the data active means inhibition above about 30%;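 further: 0% = DMSO wells and 100% = wells lacking the enzyme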
FBA Mtb inh: inhibits M. tuberculosis FBA enzyme; P9WQA3; purified M. tuberculosis FBA, fluorescence read-out; inhibition, % at 1 µM; 360,000 tested, 2.3% active; AID 588726; in the data active means inhibition above about 27%;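 further: 0% = vehicle and 100% = reference inhibitor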
Target sequence (P9WQA3 whole entry, looked up): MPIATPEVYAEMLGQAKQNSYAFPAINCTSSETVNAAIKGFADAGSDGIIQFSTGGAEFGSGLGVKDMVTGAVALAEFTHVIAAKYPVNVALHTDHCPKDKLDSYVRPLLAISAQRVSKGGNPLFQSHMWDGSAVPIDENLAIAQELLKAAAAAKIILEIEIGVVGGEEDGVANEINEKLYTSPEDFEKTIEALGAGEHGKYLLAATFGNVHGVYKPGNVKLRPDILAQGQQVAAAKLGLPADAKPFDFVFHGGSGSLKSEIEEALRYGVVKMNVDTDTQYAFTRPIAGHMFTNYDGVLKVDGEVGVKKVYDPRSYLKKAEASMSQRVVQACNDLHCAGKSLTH
BH1578 lux ind: quorum light induction in luxS cqsA deficient V. cholerae; V. cholerae BH1578 lux reporter, luminescence, 6 h; activation, % at 18.7 µM; AID 588436; 350,000 tested, 0.16% active; in the data active means activation mostly above about 9.7%, no sharp cut-off
* hit, by the source's call; i = inactive; nt = no result given; + = active, no number.

SMILES	BioA inh	GDH-TPI inh	FBA Mtb inh	BH1578 lux ind
CSc1ccc(-c2cccc3nncn23)cc1	17.7	23.9	+	-1.3
CCOC(=O)C[n+]1ccc2c([nH]c3ccccc32)c1C	-2.2	3.5	134.9*	i
C[C@H](CO)N1C[C@H](C)[C@@H](CN(C)C)Oc2ccc(NC(=O)C3CCCCC3)cc2CC1=O	1.1	nt	nt	nt
CN1CCN(C(=O)C[C@@H]2C=C[C@@H](NS(=O)(=O)c3cccc(F)c3)[C@H](CO)O2)CC1	-0.8	nt	nt	nt
CN(C)/N=C/c1ccc(P(c2ccc(/C=N/N(C)C)o2)c2ccc(/C=N/N(C)C)o2)o1	-0.7	65.0*	-6.0	i
COc1cc2cc(C(=O)N/N=C/c3ccccc3Cl)[nH]c2cc1OC	-1.2	46.5*	3.3	-8.3
COCCn1nnnc1CN1CCN(c2cccc(C(F)(F)F)c2)CC1	2.6	-5.3	191.0*	-3.4
O=C(NNC(=O)c1ccncc1)Nc1ccc(N=Nc2ccccc2)cc1	-1.5	36.6*	-1.8	i
CCN(C(=O)c1cc2c(=O)n3ccccc3nc2n1CCCOC)C1CCCCC1	-1.2	16.5	117.7*	-0.2
O=C1OC(c2ccc(Br)cc2)=N/C1=C\N1CCCCC1	-0.8	20.4	-2.4	-0.3
COc1cccc(NC(=O)C(=O)c2cn(CC(=O)N3CCCC3)c3ccccc23)c1	0.0	31.0*	-0.7	-0.5
COc1ccccc1NC(=S)N/N=C/c1ccc(O)cc1	nt	32.8*	2.8	-0.4
O=C(CC(SCCO)c1ccc(F)cc1)c1ccco1 (configuration not stated)	0.2	19.4	-0.7	nt
CNc1ncc(C(=O)c2ccc(-c3ccccc3)cc2)s1	-1.4	21.0	-1.1	-0.4
COc1ccc(/C=C2\SC(N3CCc4ccccc4C3)=NC2=O)cc1	-1.3	40.7*	1.2	-0.2
COc1ccc2c(c1)c(=O)oc1cc(OCC(=O)N3CCC(C)CC3)ccc12	0.0	18.3	20.8	-1.9
C[C@@H]1CN([C@H](C)CO)C(=O)c2cc(C#CC3(O)CCCC3)cnc2O[C@@H]1CN(C)C(=O)C1CCOCC1	-0.4	nt	nt	nt
CC[n+]1c(/C=C/N(C)c2ccccc2)oc2ccc(F)cc21	-2.0	41.5*	-1.3	-2.8
CCCCC(CCCCl)C(=O)Nc1ccccc1 (configuration not stated)	nt	-3.1	-3.3	-0.3
O=C(O)c1cccc(Cn2c(Cl)c(/C=N/NC(=O)c3cccc(O)c3)sc2=O)c1	-0.3	49.8*	4.2	i
O=C1C=C(O)c2cccc3cccc1c23	-2.6	31.3*	-2.0	1.0
CCN1CC=C2C(C#N)=C(N)C(C#N)(C#N)C(c3cc(Cl)ccc3Cl)C2C1 (configuration not stated)	-1.4	13.9	33.4*	nt
Cc1noc(C)c1NC(=O)N[C@H]1CC[C@H](CCNC(=O)C2CCCC2)O[C@H]1CO	1.7	nt	nt	nt
O=C(N/N=C/c1c[nH]c2ccccc12)c1ccn(Cc2ccc(Cl)cc2)n1	-1.3	31.8*	-0.2	-0.7
COc1cc2c(cc1OC)-c1cc(N3CCCCCC3)nc(=O)n1CC2	nt	45.8*	14.2	-1.2
SMILES	BioA inh	GDH-TPI inh	FBA Mtb inh	BH1578 lux ind
COc1ccc(NC2CCCN(Cc3cccc4cnccc34)C2)cc1OC (configuration not stated)	0.4	19.8	117.9*	-0.6
CCOc1cc(/C=N/NC(=O)c2ccc(O)cc2)ccc1Oc1nc(Cl)ncc1F	nt	22.8	-2.4	-0.7
COCC(=O)N(C)C[C@@H]1Oc2ncc(C#Cc3ccc(F)cc3)cc2C(=O)N([C@H](C)CO)C[C@@H]1C	-0.2	nt	nt	nt
CCn1cc(/C=C(\NC(=O)c2ccccc2Cl)C(=O)N2CCN(C)CC2)c2ccccc21	-0.6	39.1*	0.3	-0.3
O=C1OC(/C=C/c2ccccc2)=NC/1=C/C=C/c1ccccc1	-0.2	32.0*	0.5	-0.6
O=C1C=C(N2CCOCC2)c2cccc3cccc1c23	-0.2	20.9	2.6	i
COCCN1CCn2c(nc3cc(NC(=O)NC4CCCCC4)ccc32)C1	-2.3	3.7	94.0*	i
CC(=O)COc1cc(C)cc2oc(=O)cc(-c3ccccc3)c12	nt	10.1	2.4	i
COc1ccc(NC(=O)c2cc3cc(OC)ccc3oc2=O)cc1	-1.9	5.3	-0.1	i
C[C@@H]1CN([C@@H](C)CO)S(=O)(=O)c2ccc(C#CC3CC3)cc2O[C@@H]1CN(C)C	1.1	nt	nt	nt
Cc1c(C(=O)Nc2nnc(C3CC3)s2)oc2c(Cl)cccc12	nt	37.1*	2.1	-0.4
C/C=C/c1cnc2c(c1)C(=O)N([C@@H](C)CO)C[C@H](C)[C@@H](CN(C)C(=O)Cc1ccccc1)O2	0.4	nt	nt	nt
CO[C@@H]1CN(C)C(=O)c2cc(NC(=O)C3CC3)ccc2OC[C@@H](C)N(CC2CC2)C[C@@H]1C	-0.5	nt	nt	nt
CN1C2CCC1/C(=C/c1ccccn1)C(=O)/C2=C\c1ccccn1	-1.6	45.8*	-3.1	-0.1
C[C@H]1CCCCO[C@@H](CN(C)C)[C@@H](C)CN([C@@H](C)CO)C(=O)c2cc(NC(=O)c3ccccc3)ccc2O1	-0.7	nt	nt	nt
COc1cccc(-c2nnc(N)o2)c1	0.1	4.6	10.3	1.6
CCN(CC)CCCNc1oc(-c2cccc(Cl)c2)nc1C#N	nt	0.3	134.1*	-0.3
Cc1ccc(N(C(=O)c2snc(C(N)=O)c2N)C(C(=O)NCC2CCCO2)c2ccc(C)o2)c(C)c1 (configuration not stated)	-0.6	4.4	23.0	-0.5
Cc1c(CCC(=O)NCCCN2CCCC2=O)c(=O)oc2c(C)c(O)ccc12	0.3	14.7	+	-0.4
C[C@@H]1CN([C@H](C)CO)C(=O)c2cccc(NC(=O)C3CC3)c2O[C@@H]1CN(C)C(=O)Nc1ccc2c(c1)OCO2	-1.9	nt	nt	nt
Cc1c(/C=N/NC(=O)c2ccc(O)cc2)c2ccccn2c1C(=O)c1ccc(F)cc1	nt	31.7*	-2.7	0.0
O=C(O)c1ccccc1NN=Cc1ccccc1	-1.2	35.8*	5.2	-0.1
CCC(=O)N1C[C@@H](C)[C@@H](OC)CN(C)C(=O)c2cc(NC(=O)Nc3cccc(F)c3)ccc2OC[C@H]1C	7.0	nt	nt	nt
COc1ccc(-c2cc(=O)oc3cc(O)ccc23)cc1	nt	14.7	22.6	-2.2
COCCNc1oc(-c2ccc(C)cc2)nc1C#N	nt	22.9	199.6*	-0.5
SMILES	BioA inh	GDH-TPI inh	FBA Mtb inh	BH1578 lux ind
COc1cc(NC(=O)CSc2nc3ccccc3cc2C)c(C(=O)O)cc1OC	nt	13.5	9.1	-0.3
CC1CN(S(=O)(=O)c2ccc(C(=O)Nc3nccs3)cc2)CC(C)O1 (configuration not stated)	nt	42.6*	2.4	-0.2
O=C(C[C@H]1C=C[C@H](NC(=O)c2ccncc2)[C@H](CO)O1)NCCc1ccncc1	-2.9	nt	nt	nt
C[C@H]1CCCCO[C@H](CN(C)Cc2ccc3c(c2)OCO3)[C@@H](C)CN([C@@H](C)CO)C(=O)c2cc(NC(=O)CCC(F)(F)F)ccc2O1	3.0	nt	nt	nt
O=C(CN1CCN(c2cccc(Cl)c2)CC1)c1ccc(O)cc1O	0.5	30.8*	0.8	i
CCc1ccccc1NC(=S)N(CCCN(C)C)Cc1cc2cc3c(cc2[nH]c1=O)OCO3	nt	15.5	23.3	1.4
C[C@@H]1CCCCO[C@@H](CN(C)S(=O)(=O)c2ccc(F)cc2)[C@@H](C)CN([C@@H](C)CO)C(=O)c2cc(NC(=O)Cc3ccccc3)ccc2O1	-1.6	nt	nt	nt
